From PubChem BioAssay
Sampled rows, rich in hits. Any-hit rate of the full collection: about 3.5%.
Pf apPOL block: Pf-apPOL DNA polymerase inhibition; Recombinant Pf-apPOL, molecular beacon fluorescence, 1.5 h; inhibition, % at 10 µM; 210,000 tested, 0.25% active
mHTT CaM bind: inhibitors of human mutant huntingtin-calmodulin interaction. AID 1671202. AlphaScreen His-mHTT/GST-CaM binding, luminescence. P42858. 190,000 tested, 3.6% active. inhibition, % at 15 µM;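 also: 0% = both proteins with DMSO and 100% = one protein alone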
* = called active by the depositor; i = inactive; x = no result given; + = active, no number. Rule as the data show it: active = inhibition above about 50%; inactive = the rest.

SMILES	Pf apPOL block	mHTT CaM bind
COc1ccc(-c2nc3cccnc3n2C2CCN(C(=O)CCc3ccccc3)C2)cc1 (stereo unspecified)	-1	86*
Cc1ccc(NC(=O)N2CCn3c(C)ccc3C2C(C)C)cc1C (stereo unspecified)	-4	6
Cc1c(F)cccc1NC(=O)c1cnc(-c2ccc(F)cc2)nc1-c1ccncc1	77*	13
N#CC1=C(N)SC(N)=C(C#N)C1c1ccc(Cl)cc1Cl	-8	8
COc1ccc(Cl)cc1C(=O)N/C(=C/c1cccc([N+](=O)[O-])c1)C(=O)Nc1cccc(F)c1	7	11
COc1ccc(OC)c(/C=C(\C#N)c2[nH]nc(N)c2C#N)c1	-64	61*
O=C(/C=C/c1ccc(-c2ccccc2)o1)c1cccs1	1	28
c1ccc(-c2ccc3ccccc3n2)nc1	x	-1
Cc1cc(NC(=O)c2noc3c2CCCCC3)nn1Cc1ccc(Cl)cc1	-4	-8
O=C(c1cccs1)N1CCC(n2c(C3CCCC3)nc3cccnc32)C1 (stereo unspecified)	-3	-1
O=C(O)c1ccnc(-c2cc(C(=O)O)ccn2)c1	-23	x
O=[N+]([O-])c1cc([N+](=O)[O-])c2oc(-c3ccccc3)c(Br)c2c1O	-1	96*
N#CC1=C(N)Oc2n[nH]c(-c3cccs3)c2C1c1ccc(Cl)cc1 (stereo unspecified)	-17	30
O=C(NCc1cccc(Cl)c1)c1ccc(NC(=O)C2CC2)cc1N1CCOCC1	1	8
Cc1ccc2cccc(NC(=O)C(F)(F)F)c2n1	1	28
COc1ccc(CN2CCc3nc(Nc4cc(OC)ccc4OC)ncc3C2)cc1	-5	10
Cc1cccc(NC(=O)Cc2nc(-c3ccccn3)n[nH]2)c1	-12	99*
Cc1nnc(NC(=O)CSc2nnc(-c3ccco3)c(-c3ccco3)n2)s1	-1	67*
CCCCC[C@@H](C)N1C[C@H](COCc2ccccc2)Oc2cc(N3CCC[C@H]3C(N)=O)ccc2S1(=O)=O	-5	22
O=C1OC(c2ccc(Cl)cc2Cl)=N/C1=C\c1ccco1	-10	4
Cc1ccccc1Cn1cc(SCC(=O)NCc2ccco2)c2ccccc21	-1	86*
Cc1ccc(C(=O)ON=C2C=CC(=NOC(=O)c3ccccc3Br)C=C2)cc1	-1	4
Cn1nc(C(=O)NCc2ccccc2)c2c1CCN(C(=O)Cc1ccccc1)C2	-6	43
O=C1NC(=O)/C(=C/c2ccc(-c3cc(Cl)ccc3Cl)o2)S1	-5	16
C/C(=N/Nc1nnc(C)c(=O)[nH]1)C(=O)O	x	+
SMILES	Pf apPOL block	mHTT CaM bind
CC(C)c1nnc(C2CCN(C(=O)c3cnc4ccccc4n3)CC2)o1	-7	100*
c1ccc(CNc2nnns2)cc1	x	1
COc1cc2c(cc1/C=C1\NC(=O)N(Cc3ccc(F)cc3)C1=O)OCO2	-9	-4
c1ccc(N=C2C(Nc3ccccc3)=Nc3ccccc32)cc1	0	63*
O=C1CCCC2=C1C(c1ccc(O)cc1)c1c(nc(SCc3ccccc3F)[nH]c1=O)N2 (stereo unspecified)	-1	31
O=C1OCCN1C(=O)[C@H]1[C@H](c2ccc(Cl)cc2)C(c2ccc(F)cc2)=NN1c1ccccc1	2	72*
COc1ccc(NC(=O)N2CCc3c(c(COc4ccc(F)cc4)nn3C)C2)cc1F	-3	35
CS(=O)(=O)c1ccc(N2CC(c3nnc(NC(=O)c4cccs4)o3)CC2=O)cc1 (stereo unspecified)	0	53*
CC(C)C1C(=O)N(Cc2cn(Cc3ccco3)nn2)CCS(=O)(=O)N1Cc1ccc(-c2cccc(N(C)C)c2)cc1 (stereo unspecified)	-4	65*
CCc1ccc(N(CC(=O)N2CCN(c3ccccc3)CC2)S(=O)(=O)c2ccccc2)cc1	3	54*
CNC1CCc2cc(OC)c(OC)c(OC)c2-c2ccc(NC3CCCCNC3=O)c(=O)cc21 (stereo unspecified)	-13	x
CCn1ccc(C(=O)N2CCCC2c2nc(-c3cccc(Cl)c3)no2)n1 (stereo unspecified)	-3	10
CC(C)c1ccc(NC(=O)C2CC2c2ccccc2)cc1 (stereo unspecified)	2	-5
CCc1cc(C(=O)N2CCCC2c2cccc(F)c2)no1 (stereo unspecified)	-2	-7
CC(=O)N1CCC2(CC1)N=C(c1ccccc1O)CC(c1ccc(Cl)cc1)N2 (stereo unspecified)	-7	28
CN(CC(=O)N1CCCC1)S(=O)(=O)c1ccc(Cl)cc1	51*	-4
CCOc1cc(C2C(C#N)=C(N)Oc3n[nH]c(-c4ccccc4)c32)ccc1O (stereo unspecified)	-2	28
CCN(CC)c1ccc(/C=C2/C(=O)N(c3ccccc3)N=C2C)cc1	-4	65*
Cc1ccnc(N2CCCC(C(=O)N3CCCCCC3)C2)n1 (stereo unspecified)	-4	-2
O=C(Nc1cccc(-c2ccc(N3CCOCC3)nn2)c1)c1cc(-c2ccco2)on1	42	55*
CC(=O)N1CCc2[nH]c3ccc(C(=O)NCCc4nc5ccccc5n4C)cc3c2C1	-2	14
CCOc1ccc(/C=C2\C(=O)Nc3ccc(Br)cc32)cc1	-8	40
OC(COC12CC3CC(CC(C3)C1)C2)CN1CCN(c2cccc(C(F)(F)F)c2)CC1 (stereo unspecified)	-8	26
COc1ccc(-c2nnc(NC(=O)c3ccc(S(=O)(=O)N4CCOCC4)cc3)o2)c(OC)c1	6	54*
CCC1Oc2ccccc2C2CC(c3cccs3)=NN12 (stereo unspecified)	3	75*
SMILES	Pf apPOL block	mHTT CaM bind
O=C(Nc1ccc2c(c1)OCCO2)c1ccc(F)cc1	-10	-9
COc1ccc(CCNC(=O)N2CCN(Cc3nc4ccccc4[nH]3)CC2)cc1	-109	100*
O=C(CN1CCCCC1c1nc(-c2ccc(F)cc2)no1)NCc1cccs1 (stereo unspecified)	0	-8
Cc1cc(C)c(-c2noc(C)n2)c(NC(=O)c2ccccc2Br)n1	4	1
O=C1OCCN1C(=O)[C@H]1[C@H](c2ccccc2)C(c2cccc(Cl)c2)=NN1c1ccc(Br)cc1	3	-76
Ic1ccc(CSc2nnn(-c3ccccc3)n2)cc1	-2	-102
CC(=NNc1nnc(-c2ccccc2)c(-c2ccccc2)n1)c1ccco1	-3	x
CC(C)(C)c1ccc(OCC(=O)Nc2ccc3oc(-c4ccncc4)nc3c2)cc1	68*	3
NS(=O)(=O)c1ccc(-c2ccc(C=O)o2)cc1	-8	-3
N#CC1=C(N)SC(N)=C(C#N)C1c1cccc2ccccc12	-9	16
O=C(O)Cn1c(SCC(=O)c2ccc(F)cc2)nc2ccsc2c1=O	-4	12
Cc1ncnc2c1CC(=O)N2Cc1cccnc1	15	15
CC(C)C1C(=O)N(Cc2cn(CCC3OCCO3)nn2)CCS(=O)(=O)N1Cc1ccc(-c2ccc(F)cc2)cc1 (stereo unspecified)	-7	53*
Cc1nc2c(C(=O)NCCc3ccc(Cl)cc3)c[nH]n2c(=O)c1Cc1ccccc1F	-3	74*
COc1cc([N+](=O)[O-])ccc1O	x	-5
COc1ccc(Cl)cc1NC(=O)C1CCN(c2nccc(C)n2)CC1	0	-8
